Source: PubChem BioAssay (NCATS)
Results filed as inconclusive are left out. Active and inactive are the calls of the source. Unless noted, calls follow the shape of the dose curve; as a rule, active = well fitted curve in the direction sought with a large enough effect; inconclusive = small, poorly fitted or top-dose-only effect, or another doubt; inactive = no such curve, though single readings can be large; an effect the other way counts as inactive or inconclusive.

Assay: qHTS Assay for Identification of Small Molecule Agonists for NFkB Signaling Pathway. (AID 624478);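 also: compounds tested together with TNF alpha at its EC50 of 10 pM; 0% is about no effect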
Conditions: NFkB pathway reporter cell assay, agonist mode, cells co-stimulated with 10 pM TNF alpha; series mostly up to 46.1 µM; activation: at the top concentration
In short: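 ME-180 cervical carcinoma, stable NFkB-RE beta-lactamase reporter; 1000 cells/well, overnight attachment; cpd + TNF alpha 10 pM final, 5 h 37 C; LiveBLAzer 2 h RT; FRET 460/530 nm, ex 405 nm.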

| Structure (SMILES) | activation |
| --- | --- |
| COC[C@H]1OC(=O)c2coc3c2[C@@]1(C)C1=C(C3=O)C2CCC(=O)[C@@]2(C)C[C@H]1OC(C)=O (some centres undefined) | -0.729% (inactive) |
| CN(C)CCN(C)CCc1ccc(Cl)c(Cl)c1 | 3.18% (inactive) |
| COC1(CS(=O)c2ccccc2)CCN(CCc2c[nH]c3ccc(F)cc23)CC1 (centres undefined) | -0.474% (inactive) |
| Cn1cc(C2=C(c3cn(C4CCN(Cc5ccccn5)CC4)c4ccccc34)C(=O)NC2=O)c2ccccc21 | 0.56% (inactive) |
| Cc1sc2c(c1C)C(c1ccc(Cl)cc1)=N[C@@H](CC(=O)OC(C)(C)C)c1nnc(C)n1-2 | -2.49% (inactive) |
| CNC(=O)c1ccc(N2C(=S)N(c3ccc(C#N)c(C(F)(F)F)c3)C(=O)C23CCC3)cc1F | -2.13% (inactive) |
| CC1=C2C[C@@H]3[C@@H](CC=C4C[C@@H](O)CC[C@@]43C)[C@@H]2CC[C@]12O[C@H]1C[C@H](C)CN[C@H]1[C@H]2C | -0.769% (inactive) |
| O=C(O)C(=O)c1cn(Cc2ccccc2)c2ccc(-c3ccc(OC(F)(F)F)cc3)cc12 | -0.168% (inactive) |
| COc1ccc(C(=O)c2c(C)n(CCN3CCOCC3)c3ccccc23)cc1 | 5.26% (inactive) |
| CCCCC/C=C\C/C=C\C/C=C\C/C=C\CCCC(=O)NC1CC1 | -0.311% (inactive) |
| Cc1cc(SCc2sc(-c3ccc(C(F)(F)F)c(F)c3)nc2C)ccc1OCC(=O)O | -0.251% (inactive) |
| C[C@@H]1[C@@H](CC(C[C@H]2O[C@@H]3O[C@]4(C)CC[C@@H]5[C@H](C)CC[C@@H]([C@H]2C)[C@@]35OO4)C[S+](=O)([O-])c2ccc(COC(=O)N(C)C)cc2)O[C@@H]2O[C@]3(C)CC[C@H]4[C@H](C)CC[C@@H]1[C@@]24OO3 (some centres undefined) | -2.16% (inactive) |
| CC(O)(CS(=O)(=O)c1ccc(F)cc1)C(=O)Nc1ccc(C#N)c(C(F)(F)F)c1 (centres undefined) | -1.75% (inactive) |
| C[C@@H]1[C@@H](C(=O)C[C@H]2O[C@@H]3O[C@]4(C)CC[C@@H]5[C@H](C)CC[C@@H]([C@H]2C)[C@@]35OO4)O[C@@H]2O[C@]3(C)CC[C@H]4[C@H](C)CC[C@@H]1[C@@]24OO3 | -0.61% (inactive) |
| Cn1c(CCCC(=O)O)nc2cc(N(CCCl)CCCl)ccc21 | 1.2% (inactive) |
| CNC(=O)N1N=C(c2ccc(N)cc2)c2cc3c(cc2CC1C)OCO3 (centres undefined) | -1.31% (inactive) |

Assay: qHTS Assay for Identification of Small Molecule Antagonists for NFkB Signaling Pathway. (AID 624479; calls by dose curve; also: potency is read from the fitted curve at half-maximal effect; as to activity change, negative = inhibition: % is scaled to controls: 0 for no effect and ±100 for the full control effect)
Conditions: NFkB pathway reporter cell assay, antagonist mode; series mostly up to 38.3 µM; activity change, negative = inhibition: at the top concentration

| Structure (SMILES) | Potency | activity change, negative = inhibition |
| --- | --- | --- |
| COC[C@H]1OC(=O)c2coc3c2[C@@]1(C)C1=C(C3=O)C2CCC(=O)[C@@]2(C)C[C@H]1OC(C)=O (some centres undefined) | 13.3 µM (active) |  |
| COC1(CS(=O)c2ccccc2)CCN(CCc2c[nH]c3ccc(F)cc23)CC1 (centres undefined) |  | -18.5% (inactive) |
| Cn1cc(C2=C(c3cn(C4CCN(Cc5ccccn5)CC4)c4ccccc34)C(=O)NC2=O)c2ccccc21 | 6.68 µM (active) |  |
| CNC(=O)c1ccc(N2C(=S)N(c3ccc(C#N)c(C(F)(F)F)c3)C(=O)C23CCC3)cc1F |  | -10.1% (inactive) |
| CO[C@@H](C(=O)N1Cc2[nH]nc(NC(=O)c3ccc(N4CCN(C)CC4)cc3)c2C1)c1ccccc1 | 11.9 µM (active) |  |
| O=C(O)C(=O)c1cn(Cc2ccccc2)c2ccc(-c3ccc(OC(F)(F)F)cc3)cc12 | 16.8 µM (active) |  |
| COc1ccc(C(=O)c2c(C)n(CCN3CCOCC3)c3ccccc23)cc1 |  | -22.3% (inactive) |
| O=c1c(O)c(-c2ccc(O)c(O)c2)oc2cc(O)cc(O)c12 | 14.9 µM (active) |  |
| CC(O)(CS(=O)(=O)c1ccc(F)cc1)C(=O)Nc1ccc(C#N)c(C(F)(F)F)c1 (centres undefined) |  | -13.6% (inactive) |
| Cc1cc2c(C(C)C)c(O)c(O)c(C=O)c2c(O)c1-c1c(C)cc2c(C(C)C)c(O)c(O)c(C=O)c2c1O | 5.95 µM (active) |  |
| C[C@@H]1[C@@H](C(=O)C[C@H]2O[C@@H]3O[C@]4(C)CC[C@@H]5[C@H](C)CC[C@@H]([C@H]2C)[C@@]35OO4)O[C@@H]2O[C@]3(C)CC[C@H]4[C@H](C)CC[C@@H]1[C@@]24OO3 |  | -12.5% (inactive) |
| Cn1c(CCCC(=O)O)nc2cc(N(CCCl)CCCl)ccc21 |  | -6.03% (inactive) |
| CNC(=O)N1N=C(c2ccc(N)cc2)c2cc3c(cc2CC1C)OCO3 (centres undefined) |  | -26.6% (inactive) |

Assay: Cell Proliferation Assay against the TMD8 Cell Line (AID 651645);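 also: cells exposed to compound for 48 h before reading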
Conditions: TMD8 DLBCL cell line proliferation/viability; at 46.1 µM (top of the series)
In short: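 TMD8 ABC DLBCL cells, 500 per well in phenol red-free RPMI with 5% FBS, were treated with compound by pin transfer and incubated 48 hours at 37C, 5% CO2. Viability was read by CellTiter-Glo luminescence, normalised to DMSO (100%) and 9.2 uM bortezomib (0%).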

| Structure (SMILES) | viability (% of control) |
| --- | --- |
| COC[C@H]1OC(=O)c2coc3c2[C@@]1(C)C1=C(C3=O)C2CCC(=O)[C@@]2(C)C[C@H]1OC(C)=O (some centres undefined) | 17.1% |
| CN(C)CCN(C)CCc1ccc(Cl)c(Cl)c1 | 74% |
| COC1(CS(=O)c2ccccc2)CCN(CCc2c[nH]c3ccc(F)cc23)CC1 (centres undefined) | 79.9% |
| Cn1cc(C2=C(c3cn(C4CCN(Cc5ccccn5)CC4)c4ccccc34)C(=O)NC2=O)c2ccccc21 | 3.76% |
| Cc1sc2c(c1C)C(c1ccc(Cl)cc1)=N[C@@H](CC(=O)OC(C)(C)C)c1nnc(C)n1-2 | 2.73% |
| CNC(=O)c1ccc(N2C(=S)N(c3ccc(C#N)c(C(F)(F)F)c3)C(=O)C23CCC3)cc1F | 71.2% |
| CC1=C2C[C@@H]3[C@@H](CC=C4C[C@@H](O)CC[C@@]43C)[C@@H]2CC[C@]12O[C@H]1C[C@H](C)CN[C@H]1[C@H]2C | 62.9% |
| CC(C)n1c(C=C[C@H](O)C[C@H](O)CC(=O)O)c(-c2ccc(F)cc2)c2ccccc21 | 83.4% |
| C[C@]12CCC(=O)C(O)=C1CC[C@@H]1[C@@H]2CC[C@]2(C)C(=O)CC[C@@H]12 | 87.8% |
| O=C(O)C(=O)c1cn(Cc2ccccc2)c2ccc(-c3ccc(OC(F)(F)F)cc3)cc12 | 75.1% |
| COc1ccc(C(=O)c2c(C)n(CCN3CCOCC3)c3ccccc23)cc1 | 18.8% |
| O=c1c(O)c(-c2ccc(O)c(O)c2)oc2cc(O)cc(O)c12 | 46.1% |
| CCCCC/C=C\C/C=C\C/C=C\C/C=C\CCCC(=O)NC1CC1 | 86.9% |
| Cc1cc(SCc2sc(-c3ccc(C(F)(F)F)c(F)c3)nc2C)ccc1OCC(=O)O | 80.8% |
| C[C@@H]1[C@@H](CC(C[C@H]2O[C@@H]3O[C@]4(C)CC[C@@H]5[C@H](C)CC[C@@H]([C@H]2C)[C@@]35OO4)C[S+](=O)([O-])c2ccc(COC(=O)N(C)C)cc2)O[C@@H]2O[C@]3(C)CC[C@H]4[C@H](C)CC[C@@H]1[C@@]24OO3 (some centres undefined) | 5.05% |
| CS(=O)c1ccc(-c2nc(-c3ccc(F)cc3)c(-c3ccncc3)[nH]2)cc1 (centres undefined) | 92.2% |
| CC(O)(CS(=O)(=O)c1ccc(F)cc1)C(=O)Nc1ccc(C#N)c(C(F)(F)F)c1 (centres undefined) | 109% |
| C[C@@H]1[C@@H](C(=O)C[C@H]2O[C@@H]3O[C@]4(C)CC[C@@H]5[C@H](C)CC[C@@H]([C@H]2C)[C@@]35OO4)O[C@@H]2O[C@]3(C)CC[C@H]4[C@H](C)CC[C@@H]1[C@@]24OO3 | 6.12% |
| Cn1c(CCCC(=O)O)nc2cc(N(CCCl)CCCl)ccc21 | 95.4% |
| CNC(=O)N1N=C(c2ccc(N)cc2)c2cc3c(cc2CC1C)OCO3 (centres undefined) | 5.8% |
